According to the supplement of paper PMC8728848:
Many of the other results were omitted from the sample, so the strongest signals are more common in it than they were.

What was measured:
Assay in all cases: glycan array binding signal (z-score within array); higher = stronger binding
Conditions in all cases: glycan notation: IUPAC condensed, linker removed
[1] = target: Fuc(a1-2)Gal(b1-3)GalNAc(a1-3)[Fuc(a1-2)]Gal(b1-4)Glc
Outline: (§1)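 Glycan array binding is given as a within-array Z-score, which can be read as non-binding when negative. The arrays, 3228 of them, came from the Consortium for Functional Glycomics database and were retained only where the protein sequence was available. Z-scores were averaged across arrays of the same protein sequence at different concentrations or buffers and across linkers.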

[2] = target: Fuc(a1-2)Gal(b1-3)[Fuc(a1-4)]GlcNAc(b1-2)Man(a1-3)[Fuc(a1-2)Gal(b1-3)[Fuc(a1-4)]GlcNAc(b1-2)Man(a1-3)]Man(b1-4)GlcNAc(b1-4)GlcNAc
Outline: as §1

[3] = target: Fuc(a1-2)Gal(b1-4)GlcNAc(b1-3)Gal(b1-4)GlcNAc(b1-2)Man(a1-3)[Fuc(a1-2)Gal(b1-4)GlcNAc(b1-3)Gal(b1-4)GlcNAc(b1-2)Man(a1-6)]Man(b1-4)GlcNAc(b1-4)GlcNAc
Outline: as §1

[4] = target: Fuc(a1-2)Gal(b1-4)[Fuc(a1-3)]GlcNAc(b1-2)[Fuc(a1-2)Gal(b1-4)[Fuc(a1-3)]GlcNAc(b1-4)]Man(a1-3)[Fuc(a1-2)Gal(b1-4)[Fuc(a1-3)]GlcNAc(b1-2)Man(a1-6)]Man(b1-4)GlcNAc(b1-4)GlcNAc
Outline: as §1

[5] = target: Fuc(a1-2)Gal6S(b1-3)GlcNAc6S
Outline: as §1

Fuc(a1-2)[Gal(a1-3)]Gal = target: Fuc(a1-2)[Gal(a1-3)]Gal
Outline: as §1

[6] = target: Fuc(a1-2)[Gal(a1-3)]Gal(b1-3)GlcNAc(b1-3)GalNAc
Outline: as §1

[7] = target: Fuc(a1-2)[GalNAc(a1-3)]Gal(b1-3)GlcNAc(b1-2)Man(a1-3)[Fuc(a1-2)[GalNAc(a1-3)]Gal(b1-3)GlcNAc(b1-2)Man(a1-6)]Man(b1-4)GlcNAc(b1-4)[Fuc(a1-6)]GlcNAc
Outline: as §1

[8] = target: Fuc(a1-2)[GalNAc(a1-3)]Gal(b1-3)GlcNAc(b1-6)GalNAc
Outline: as §1

[9] = target: Fuc(a1-2)[GalNAc(a1-4)]Gal(b1-4)GlcNAc
Outline: as §1

[10] = target: Fuc(a1-3)[Gal(b1-4)]GlcNAc(b1-3)Gal(b1-4)[Fuc(a1-3)]GlcNAc(b1-3)Gal(b1-4)[Fuc(a1-3)]GlcNAc
Outline: as §1

[11] = target: Gal(a1-3)Fuc(a1-2)Gal(b1-4)GlcNAc(b1-3)[Gal(a1-3)Fuc(a1-2)Gal(b1-4)GlcNAc(b1-6)]GalNAc
Outline: as §1

Gal(a1-3)Gal(b1-3)GlcNAc = target: Gal(a1-3)Gal(b1-3)GlcNAc
Outline: as §1

[12] = target: Gal(a1-3)Gal(b1-4)GlcNAc(b1-2)Man(a1-3)[Gal(a1-3)Gal(b1-4)GlcNAc(b1-2)Man(a1-6)]Man(b1-4)GlcNAc(b1-4)GlcNAc
Outline: as §1

[13] = target: Gal(a1-4)Gal(b1-3)GlcNAc(b1-2)Man(a1-3)[Gal(a1-4)Gal(b1-3)GlcNAc(b1-2)Man(a1-6)]Man(b1-4)GlcNAc(b1-4)GlcNAc
Outline: as §1

[14] = target: Gal(a1-4)Gal(b1-4)GlcNAc(b1-3)Gal(b1-4)Glc
Outline: as §1

[15] = target: Gal(b1-3)GlcNAc(a1-6)Gal(b1-4)GlcNAc
Outline: as §1

Gal(b1-3)GlcNAc6S = target: Gal(b1-3)GlcNAc6S
Outline: as §1

[16] = target: Gal(b1-3)[Neu5Ac(a2-6)]GlcNAc(b1-4)Gal(b1-4)Glc
Outline: as §1

[17] = target: Gal(b1-4)GlcNAc(b1-2)Man(a1-3)Man(b1-4)GlcNAc(b1-4)GlcNAc
Outline: as §1

[18] = target: Gal(b1-4)GlcNAc(b1-2)Man(a1-3)[Gal(b1-4)GlcNAc(b1-2)Man(a1-6)]Man(b1-4)GlcNAc(b1-4)GlcNAc
Outline: as §1

[19] = target: Gal(b1-4)GlcNAc(b1-2)[Gal(b1-4)GlcNAc(b1-4)]Man(a1-3)[GlcNAc(b1-4)][Gal(b1-4)GlcNAc(b1-2)Man(a1-6)]Man(b1-4)GlcNAc(b1-4)GlcNAc
Outline: as §1

[20] = target: Gal(b1-4)GlcNAc(b1-2)[Gal(b1-4)GlcNAc(b1-6)]Man(a1-6)[Gal(b1-4)GlcNAc(b1-2)Man(a1-3)]Man(b1-4)GlcNAc(b1-4)[Fuc(a1-6)]GlcNAc
Outline: as §1

[21] = target: Gal(b1-4)GlcNAc(b1-3)Gal(b1-4)GlcNAc(b1-2)Man(a1-3)[Gal(b1-4)GlcNAc(b1-3)Gal(b1-4)GlcNAc(b1-2)Man(a1-6)]Man(b1-4)GlcNAc(b1-4)[Fuc(a1-6)]GlcNAc
Outline: as §1

[22] = target: Gal(b1-4)GlcNAc(b1-3)Gal(b1-4)GlcNAc(b1-3)Gal(b1-4)GlcNAc(b1-2)Man(a1-3)[Gal(b1-4)GlcNAc(b1-3)Gal(b1-4)GlcNAc(b1-3)Gal(b1-4)GlcNAc(b1-2)Man(a1-6)]Man(b1-4)GlcNAc(b1-4)GlcNAc
Outline: as §1

[23] = target: Gal(b1-4)GlcNAc(b1-3)Gal(b1-4)GlcNAc(b1-3)[Gal(b1-4)GlcNAc(b1-3)Gal(b1-4)GlcNAc(b1-6)]GalNAc
Outline: as §1

Gal(b1-6)Gal = target: Gal(b1-6)Gal
Outline: as §1

Gal3S(b1-4)Glc = target: Gal3S(b1-4)Glc
Outline: as §1

Gal4S6S(b1-4)GlcNAc = target: Gal4S6S(b1-4)GlcNAc
Outline: as §1

B1: FliC (Clostridium difficile) (protein)
chain: MRVNTNVSALIANNQMGRNVNGQSKSMEKLSSGVRIKRAADDAAGLAISEKMRAQIKGLDQAGRNVQDGISVVQTAEGSLEETGNILQRMRTLSLQSANEINNTEEREKIADELTQLKDEIERISSSTEFNGKKLLDGTSSTIRLQVGASYGTNVSGTSNNNNEIKIQLVNTASIMASAGITTASIGSMKAGGTTGTDAAKTMVSSLDAALKSLNSSRAKLGAQQNRLESTQNNLNNTLENVTAAESRIRDTDVASEMVNLSKMNILVQASQSMLAQANQQPQGVLQLLG
B1 was tested. Which “glycan array binding signal (z-score)” value [1] did it give?
Its value is 0.883.

What about the “glycan array binding signal (z-score)” value [2] of the same binder?
The value was 0.721.

What about the “glycan array binding signal (z-score)” value [3] of the same binder?
The value was 0.257.

What about the “glycan array binding signal (z-score)” value [4] of the same binder?
The value was 0.298.

And the “glycan array binding signal (z-score)” value [5]?
Its value is 0.013.

What about the “glycan array binding signal (z-score)” value (Fuc(a1-2)[Gal(a1-3)]Gal) of the same binder?
The value was 0.187.

And the “glycan array binding signal (z-score)” value [6]?
The value was 0.173.

What about the “glycan array binding signal (z-score)” value [7] of the same binder?
The value was 1.26.

And the “glycan array binding signal (z-score)” value [8]?
Its value is -0.176.

What about the “glycan array binding signal (z-score)” value [9] of the same binder?
Its value is -0.165.

What about the “glycan array binding signal (z-score)” value [10] of the same binder?
The value was -0.069.

And the “glycan array binding signal (z-score)” value [11]?
The value was -0.356.

What about the “glycan array binding signal (z-score)” value (Gal(a1-3)Gal(b1-3)GlcNAc) of the same binder?
The value was 4.21.

And the “glycan array binding signal (z-score)” value [12]?
The value was 8.29.

What about the “glycan array binding signal (z-score)” value [13] of the same binder?
Its value is 4.1.

And the “glycan array binding signal (z-score)” value [14]?
The value was 0.243.

What about the “glycan array binding signal (z-score)” value [15] of the same binder?
The value was -0.584.

What about the “glycan array binding signal (z-score)” value (Gal(b1-3)GlcNAc6S) of the same binder?
Its value is -0.373.

And the “glycan array binding signal (z-score)” value [16]?
The value was -0.467.

And the “glycan array binding signal (z-score)” value [17]?
Its value is -0.407.

What about the “glycan array binding signal (z-score)” value [18] of the same binder?
The value was 0.049.

And the “glycan array binding signal (z-score)” value [19]?
Its value is -0.113.

And the “glycan array binding signal (z-score)” value [20]?
Its value is 0.28.

What about the “glycan array binding signal (z-score)” value [21] of the same binder?
Its value is 2.39.

And the “glycan array binding signal (z-score)” value [22]?
The value was 2.15.

And the “glycan array binding signal (z-score)” value [23]?
The value was 2.33.

What about the “glycan array binding signal (z-score)” value (Gal(b1-6)Gal) of the same binder?
Its value is 0.447.

And the “glycan array binding signal (z-score)” value (Gal3S(b1-4)Glc)?
Its value is -0.03.

What about the “glycan array binding signal (z-score)” value (Gal4S6S(b1-4)GlcNAc) of the same binder?
Its value is -0.316.
